Laboratory results as given in ChEMBL document CHEMBL4513141, “CO-ADD screening of NIH (USA) - Clinical Collection” (2021).
Entries with a potency or affinity are not part of this list.

How the values were obtained:
Klebsiella pneumoniae = conditions: Concentration 20 uM; ASSAY_TEST Inhibition of Bacterial Growth; detection method Absorption (OD600); MEDIA CAMHB; plate type 384well; NBS; CORNING #3640; time 18 hr
Candida albicans = conditions: 20 µM
Cryptococcus neoformans = conditions: Concentration 20 uM; ASSAY_TEST Inhibition of Fungal Growth; detection method Resazurin; Absorption (OD600-OD570); plate type 384well; NBS; CORNING #3640

SMILES	Inhibition (Klebsiella pneumoniae)	Inhibition (Candida albicans)	Inhibition (Cryptococcus neoformans)
CNCC[C@@H](Oc1ccccc1C)c1ccccc1.Cl [ATOMOXETINE HYDROCHLORIDE]	2.35%	3.59%	5.55%
COc1ccc(CN2CCN(C(c3ccc(F)cc3)c3ccc(F)cc3)CC2)c(OC)c1OC.Cl.Cl	-0.73%	2.16%	-36.76%
C#C[C@]1(O)CC[C@H]2[C@@H]3CCc4cc(OC)ccc4[C@H]3CC[C@@]21C [MESTRANOL]	4.28%	4.15%	-7.53%
O=C(CCCN1CC=C(n2c(=O)[nH]c3ccccc32)CC1)c1ccc(F)cc1 [DROPERIDOL]	9.88%	4.22%	-8.67%
Cc1cc2c(s1)Nc1ccccc1N=C2N1CCN(C)CC1 [OLANZAPINE]	5.81%	-0.3%	-5.37%
CC1=C(/C=C/C(C)=C/C=C/C(C)=C\C(=O)O)C(C)(C)CCC1 [ISOTRETINOIN]	9.94%	1.42%	-2.4%
Cl.O=C(NCC1CCCCN1)c1cc(OCC(F)(F)F)ccc1OCC(F)(F)F (configuration not stated)	7.49%	3.33%	-9.22%
O=c1[nH]c(=O)n(C2CCCO2)cc1F (configuration not stated) [TEGAFUR]	13.49%	3.66%	-3.75%
CC(=O)CCCCn1c(=O)c2c(ncn2C)n(C)c1=O [PENTOXIFYLLINE]	12.41%	2.65%	-7.44%
c1ccc2[nH]c(-c3cscn3)nc2c1 [THIABENDAZOLE]	17.05%	1.43%	-4.52%
CC(N/C(=N\C#N)Nc1ccncc1)C(C)(C)C.O (configuration not stated)	0.13%	1.29%	-6.76%
Cc1onc(-c2ccccc2)c1-c1ccc(S(N)(=O)=O)cc1 [VALDECOXIB]	13.38%	1.13%	0.76%
Cc1cccc(C)c1OCC(C)N.Cl (configuration not stated) [MEXILETINE HYDROCHLORIDE]	13.5%	3.72%	-0.12%
O=C1[C@H](CC[C@H](O)c2ccc(F)cc2)[C@@H](c2ccc(O)cc2)N1c1ccc(F)cc1 [EZETIMIBE]	2.21%	-1%	-1.78%
CC(COc1ccccc1)NC(C)C(O)c1ccc(O)cc1.Cl (configuration not stated) [ISOXSUPRINE HYDROCHLORIDE]	7.34%	3.25%	-2.3%
CN(C)CCC[C@@]1(c2ccc(F)cc2)OCc2cc(C#N)ccc21.O=C(O)C(=O)O [ESCITALOPRAM OXALATE]	13.63%	3.94%	-10.38%
Nc1nc2c(ncn2COCCO)c(=O)[nH]1 [ACYCLOVIR]	6.29%	4.6%	-1.27%
COc1c2occc2cc2ccc(=O)oc12 [METHOXSALEN]	9.19%	5.22%	-0.09%
O=C1C(CC[S+]([O-])c2ccccc2)C(=O)N(c2ccccc2)N1c1ccccc1 (configuration not stated) [SULFINPYRAZONE]	13.98%	4.96%	-8.91%
CCCCNc1cc(C(=O)O)cc(S(N)(=O)=O)c1Oc1ccccc1 [BUMETANIDE]	11.75%	3.22%	1%
Cc1ccc(Cl)c(Nc2ccccc2C(=O)[O-])c1Cl.O.[Na+] [MECLOFENAMATE SODIUM]	12.39%	8.09%	1.36%
Cc1ccccc1C(OCCN(C)C)c1ccccc1.Cl (configuration not stated) [ORPHENADRINE HYDROCHLORIDE]	11.73%	1.54%	-6.53%
CN1CCN(CCCN2c3ccccc3Sc3ccc(Cl)cc32)CC1.O=C(O)/C=C\C(=O)O.O=C(O)/C=C\C(=O)O [PROCHLORPERAZINE MALEATE]	14.2%	3.08%	-1.92%
O=C(NCCN1CCOCC1)c1ccc(Cl)cc1 [MOCLOBEMIDE]	9.06%	3.1%	-2.98%
CN1CC(=O)N2[C@H](c3ccc4c(c3)OCO4)c3[nH]c4ccccc4c3C[C@@H]2C1=O	2.98%	-1.32%	-3.58%
CN(C)CCN(Cc1ccccc1)c1ccccn1.Cl [TRIPELENNAMINE HYDROCHLORIDE]	2.28%	5.56%	2.92%
NS(=O)(=O)c1cc2c(cc1Cl)NCNS2(=O)=O [HYDROCHLOROTHIAZIDE]	14.61%	2.05%	-7.59%
Cc1occc(=O)c1O [MALTOL]	10.28%	4.42%	-2.15%
O=C(O)CCc1nc(-c2ccccc2)c(-c2ccccc2)o1 [OXAPROZIN]	16.28%	18.9%	-4.51%
